Where “and” joins values, the source holds several entries; their conditions need not be identical. Equal entries are not always repeated. Results filed as inconclusive are left out. Calls of active or inactive are those of the source. Unless noted, the call rests on the fitted dose curve; in most records, active means well fitted curve in the direction sought with a large enough effect; inconclusive means small, poorly fitted or top-dose-only effect, or another doubt; inactive means no such curve, though single readings can be large; an effect the other way counts as inactive or inconclusive. Where a SMILES comes first, the peptide text is derived from it. [ ]: non-standard residue; d: D form. pGlu = O=C1CC[C@@H](C(=O)O)N1; Thz = O=C(O)[C@@H]1CSCN1
Legend:
[1] = target: Glutathione peroxidase 1 (Homo sapiens) (UniProt P07203); test: Primary qHTS Assay for Inhibitors of Recombinant Selenoprotein Glutathione Peroxidase 1 (GPX1) (AID 1845191); further: nearly all actives have a fitted effect of over 65% in size; on activity, negative = inhibition: on the % scale 0 is the no-effect control and ±100 the full control effect
Summary of the method: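 NADPH consumption tracked by fluorescence at 340/450 nm between t=0 and t=15 min, room temperature. Final mix: 10 nM GPX1, 100 nM glutathione reductase, 1 mM GSH, 0.5 mM NADPH, 0.5 mM cumene hydroperoxide, 0.01% BSA; 30 min compound–enzyme preincubation.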

[2] = target: Phospholipid hydroperoxide glutathione peroxidase GPX4 (Homo sapiens) (UniProt P36969); test: Primary qHTS Assay for Inhibitors of Recombinant Selenoprotein Glutathione Peroxidase 4 (GPX4) (AID 1845192); further: nearly all actives have a fitted effect of over 65% in size; further: potency means the concentration at half of the fitted maximal effect
Summary of the method: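 NADPH consumption followed by fluorescence at 340/450 nm, t=0 and after 15 min at room temperature. Reaction started with cumene hydroperoxide (0.5 mM final) after 30 min compound–GPX4 preincubation; final 200 nM GPX4, 100 nM GR, 1 mM GSH, 0.5 mM NADPH.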

[3] = target: Luciferin 4-monooxygenase (Photinus pyralis) (UniProt P08659); test: Primary firefly luciferase (FLuc) qHTS assay for identification of artifact compounds. (AID 1845220); further: nearly all actives have a fitted effect of over 60% in size; further: potency means the concentration at half of the fitted maximal effect
Summary of the method: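 Cell-free, 1536-well qHTS. Buffer pH 7.6 with 0.01% Tween-20 and 0.05% BSA; 10 uM D-luciferin, 10 uM ATP; 10 nM P. pyralis luciferase; luminescence after 5 min.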

[4] = Primary fluorescence-based thiol-reactive (MSTI) qHTS assay for identification of artifact compounds. (AID 1845221);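 further: thiol-reactive compounds lower the probe fluorescence signal; nearly all actives have a fitted effect of over 65% in size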
Summary of the method: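 Curve-fitted percent inhibition (4-parameter Hill) derived from fluorescence, Ex 525/Em 598 nm, scaled with Acetyl-MSTI and MSTI; 1 h incubation at room temperature.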

[5] = test system: Nanoluciferase (engineered Oplophorus gracilirostris luciferase); test: Primary Nanoluciferase (NLuc) qHTS assay for identification of artifact compounds. (AID 1845222); further: potency means the concentration at half of the fitted maximal effect;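 on activity, negative = inhibition: 0% = DMSO and -100% = no enzyme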
Summary of the method: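 Compounds are pinned into diluted (1:55) conditioned medium of NLuc-expressing S16 cells and held 15 min at room temperature protected from light. Nano-Glo substrate follows, and luminescence is read 5 min later.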

[6] = Primary redox qHTS assay for identification of artifact compounds. (AID 1845223);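 further: 0% = DMSO and 100% = reference compound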
Summary of the method: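 Redox-cycling detection via DTT (250 uM final) oxidation coupled to Amplex Red (25 uM)/HRP (250 mU/mL) in HBSS. 15 min preincubation plus 30 min after DTT, room temperature. Ex/Em 525/598 nm; 4-parameter Hill fit against DMSO and 10 uM DA3003.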

[7] = qHTS drug screen for cell cycle checkpoint inhibitors in PARPi-resistant BRCA-mutant ovarian cancer cell lines. (AID 1963452; calls by dose curve); conditions: PEO1/OlaR viability, CellTiter-Glo luminescence, 96 h, stronger effect = lower value
Summary of the method: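 PEO1, PEO4 and PEO1/OlaR ovarian cancer cells, 600 per well, exposed 96 h at 37C to a dilution series. Viability read by CellTiter-Glo luminescence, normalized to DMSO and empty wells; activity summarized as Z-AUC.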

[8] = qHTS profiling for inhibitors of Plasmodium falciparum proliferation (AID 504749); further: potency means the concentration at half of the fitted maximal effect;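 on activity, negative = inhibition: 0% = DMSO vehicle and full inhibition = artemisinin control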; on all read-outs here: nearly all actives have a fitted effect of over 60% in size; conditions: P. falciparum in erythrocytes, SYBR Green DNA, 72 h; for activity, negative = inhibition: at 28.7 µM (top of the series)
Summary of the method: (§1)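 SYBR Green fluorescence of parasite DNA, read after lysis and overnight dark incubation, measured growth over 72 h in erythrocyte culture at 0.3% parasitemia and 2.5% hematocrit. Data normalised to DMSO and 0.29 uM artemisinin, with plate-drift correction.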

3D7 = test: as above; conditions: P. falciparum in erythrocytes, SYBR Green DNA, 72 h; series mostly up to 28.7 µM
Summary of the method: as §1

AA1029 = test: as above; conditions: P. falciparum in erythrocytes, SYBR Green DNA, 72 h; series mostly up to 28.7 µM
Summary of the method: as §1

7G8 = test: as above; conditions: P. falciparum in erythrocytes, SYBR Green DNA, 72 h; series mostly up to 28.7 µM
Summary of the method: as §1

[9] = measured here: PEO1 parental Z-AUC

Glutathione peroxidase 1 (Homo sapiens), sequence (P07203 whole entry, looked up): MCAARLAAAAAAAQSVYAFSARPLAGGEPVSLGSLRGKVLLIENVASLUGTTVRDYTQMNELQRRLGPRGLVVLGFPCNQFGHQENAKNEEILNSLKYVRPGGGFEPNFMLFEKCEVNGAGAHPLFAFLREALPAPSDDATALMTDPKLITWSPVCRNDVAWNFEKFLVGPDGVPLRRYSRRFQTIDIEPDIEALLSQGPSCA
Phospholipid hydroperoxide glutathione peroxidase GPX4 (Homo sapiens), sequence (P36969 whole entry, looked up): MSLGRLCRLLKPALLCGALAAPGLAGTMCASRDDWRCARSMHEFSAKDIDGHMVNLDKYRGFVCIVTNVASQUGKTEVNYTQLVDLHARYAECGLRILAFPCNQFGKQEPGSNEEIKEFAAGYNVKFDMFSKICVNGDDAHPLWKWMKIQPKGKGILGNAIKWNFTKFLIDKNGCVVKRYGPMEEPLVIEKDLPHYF

COc1ccc(/C=C/C(=O)Nc2ccccc2C(=O)O)cc1OC
active: Potency [3] 3010 nM | Potency [5] 21300 nM
inactive: Potency [1] | Potency [2] | outcome [4] | outcome [6] | Z-AUC [7] 1.02 | activity, negative = inhibition ([8]; parasite line A) 3.65% | activity, negative = inhibition ([8]; parasite line B) -0.207% | Potency (3D7) | Potency (AA1029)
0.971: Z-AUC ([7]; measured here: PEO4 Z-AUC)
1.51: Z-AUC [7, 9]

CCNC(=O)[C@H]1O[C@@H](n2cnc3c(N)nc(NCCc4ccc(CCC(=O)O)cc4)nc32)[C@H](O)[C@@H]1O
1.15: Z-AUC ([7]; measured here: PEO4 Z-AUC)
0.917: Z-AUC [7, 9]
inactive: Potency [1] | Potency [2] | Potency [3] | outcome [4] | Potency [5] | outcome [6] | Z-AUC [7] 1.44

O=C(/C=C/c1ccc(O)cc1)c1ccc(O)cc1O
inactive: Potency [1] | Potency [2] | Z-AUC [7] 0.396
0.804: Z-AUC [7, 9]
0.213: Z-AUC ([7]; measured here: PEO4 Z-AUC)

C/C(=N\O)c1ccc(OCC(=O)N2CCCCC2)cc1
inactive: Potency [1] | Potency [2] | outcome [4] | Potency [5] | outcome [6]

CC(C(=O)O)c1ccc2c(c1)[nH]c1ccc(Cl)cc12 (stereo not drawn)
inactive: Potency [1] | Potency [2] | Potency [3] | outcome [4] | outcome [6] | activity, negative = inhibition ([8]; parasite line A) 3.75% | activity, negative = inhibition ([8]; parasite line B) 2.58% | Potency (3D7) | Potency (7G8) | Potency (AA1029)

Oc1cc(O)cc(/C=C/c2ccc(O)c(O)c2)c1
0.317: Z-AUC ([7]; measured here: PEO4 Z-AUC)
inactive: Potency [1] | Potency [2] | Z-AUC [7] 1.52
0.906: Z-AUC [7, 9]

O=[N+]([O-])c1ccc(CNc2nc(NCc3cccc(C(F)(F)F)c3)nc3nc[nH]c23)cc1
inactive: Potency [1] | Potency [2] | Potency [3] | outcome [4] | Potency [5] | outcome [6]

Cc1ccc2c(n1)Oc1ccc(C(C)C(=O)OCC(=O)N(C)C)cc1C2 (stereo not drawn)
inactive: Potency [1] | Potency [2] | outcome [4] | Potency [5] | outcome [6]

O=C1CC[C@@H](C(=O)N2CSC[C@H]2C(=O)O)N1 ([pGlu]-[Thz]-OH)
inactive: Potency [1] | Potency [2] | Potency [3] | outcome [4] | Potency [5] | outcome [6] | activity, negative = inhibition ([8]; parasite line A) 14.8% | activity, negative = inhibition ([8]; parasite line B) 2.84% | Potency (3D7) | Potency (7G8) | Potency (AA1029)

O=C(Nc1ccc2[nH]ncc2c1)C1CCC1
inactive: Potency [1] | Potency [2] | Potency [3] | outcome [4] | Potency [5] | outcome [6]

O=C(O)[C@H](CC(=O)N1C[C@H]2CCCC[C@H]2C1)Cc1ccccc1
-0.735: Z-AUC [7, 9]
inactive: Potency [1] | Potency [2] | Potency [3] | outcome [4] | Potency [5] | outcome [6] | Z-AUC [7] -0.763 | activity, negative = inhibition ([8]; parasite line A) 9.74% | activity, negative = inhibition ([8]; parasite line B) 2.21% | Potency (3D7) | Potency (7G8) | Potency (AA1029)
-0.83: Z-AUC ([7]; measured here: PEO4 Z-AUC)

CN1[C@@H]2CC[C@H]1CC(OC(c1ccccc1)c1ccccc1)C2 (stereo partly drawn)
inactive: Potency [1] | Potency [2] | Potency [3] | outcome [4] | Potency [5] | outcome [6] | Potency (3D7)
active: Potency (7G8) 5.62 µM and 7.08 µM

CC(=O)c1ccc(OCC(=O)N2CCCCC2)cc1
inactive: Potency [1] | Potency [2] | Potency [3] | outcome [4] | Potency [5] | outcome [6]

C[N+]1(C)C2CC(OC(=O)[C@H](CO)c3ccccc3)CC1C1OC12 (stereo partly drawn)
2.01: Z-AUC ([7]; measured here: PEO4 Z-AUC)
1.91: Z-AUC [7, 9]
inactive: Potency [1] | Potency [2] | Z-AUC [7] 1.57

COc1cc(SC)ccc1C(=O)N1CCC(Cc2ccccc2)CC1
1.59: Z-AUC ([7]; measured here: PEO4 Z-AUC)
1.42: Z-AUC [7, 9]
inactive: Potency [1] | Potency [2] | Z-AUC [7] 0.323

O=S(=O)(c1cccc2c(I)cccc12)N1CCCNCC1
-0.557: Z-AUC [7, 9]
inactive: Potency [1] | Potency [2] | Z-AUC [7] -0.863
-0.682: Z-AUC ([7]; measured here: PEO4 Z-AUC)

CS(=O)(=O)c1ccc(-n2nc(C(F)(F)F)cc2-c2ccc(F)cc2)cc1
inactive: Potency [1] | Potency [2] | Potency [3] | outcome [4] | Potency [5] | outcome [6]

CC[C@H]1OC(=O)[C@H](C)[C@@H](O[C@H]2C[C@@](C)(OC)[C@@H](O)[C@H](C)O2)[C@H](C)[C@@H](O[C@@H]2O[C@H](C)C[C@H](N(C)C)[C@H]2O)[C@](C)(O)C[C@@H](C)C(=O)[C@H](C)[C@@H](O)[C@]1(C)O
0.909: Z-AUC [7, 9]
inactive: Potency [1] | Potency [2] | Z-AUC [7] 1.12
1.27: Z-AUC ([7]; measured here: PEO4 Z-AUC)

N.N.O=C(O)C1(C(=O)O)CCC1.[Pt]
inactive: Potency [1] | Z-AUC [7] 1.36
0.632: Z-AUC [7, 9]
0.869: Z-AUC ([7]; measured here: PEO4 Z-AUC)
active: Potency [2] 22700 nM

CCOC(=O)N1CCN(/[N+]([O-])=N/Oc2ccc([N+](=O)[O-])cc2[N+](=O)[O-])CC1
inactive: Potency [1] | Potency [2] | Z-AUC [7] 1.46
1.72: Z-AUC [7, 9]
1.39: Z-AUC ([7]; measured here: PEO4 Z-AUC)

C=CCCCCCCCCC(=O)O
inactive: Potency [1] | Potency [2] | activity, negative = inhibition ([8]; parasite line A) 5.45% | activity, negative = inhibition ([8]; parasite line B) 15% | Potency (3D7) | Potency (7G8) | Potency (AA1029)

[O-][n+]1ccccc1SSc1cccc[n+]1[O-]
inactive: Potency [1] | Potency [2]
active: Potency ([8]; parasite line A) 891 nM | Potency ([8]; parasite line B) 891 nM | Potency (3D7) 891 nM | Potency (7G8) 891 nM | Potency (AA1029) 891 nM
